From ChEMBL document CHEMBL3988442, “University of Dundee, Small-Polar-MMV Screening Library” (2021)
The campaign covered roughly 48,000 compounds. About 13,000 (27%) showed an effect of 50% or more. This is one part of the list.

These compounds were tested on Wolbachia pipientis (assay: Anti-Wolbachia Cell-Based Screen). Details: 5 µM.
Assay type: functional
Parameters: scale not given: in the data most compounds retested in dose-response had high values

Compound | Percent Effect
Cc1occc1C(=O)N1C[C@@H](C(=O)N2CCCCO2)C[C@H]2OCC[C@H]21 | -3.518%
COc1cccc2c1N(Cc1nc(C3CC3)no1)CCC2 | -12.66%
CS(=O)(=O)N1CCO[C@@H]2CN(C(=O)N3CCCC3)CC[C@@H]2C1 | 106.3%
CC1CCc2nc(NS(=O)(=O)c3cnn(C)c3)sc2C1 (centres undefined) | 97.97%
CNC(=O)c1ccnc(N2CCCC(COc3cccc(C)c3)C2)c1 (centres undefined) | -58.5%
N#Cc1ccsc1NC(=O)CN1CCn2c(nnc2C2CC2)C1 | 118.5%
COC(=O)c1cccc(CNC(=O)NCCC(F)(F)F)c1 | -12.97%
CCc1n[nH]c(C(=O)NCCn2nccc2C)c1C | 177.1%
COc1ccc(-c2cc(CN)nc3ccnn23)cc1.Cl | 124.4%
COC(=O)CCNC(=O)c1ccc(NC(=O)N(C)CC(C)(C)C)cc1 | 28.42%
COC(=O)c1cccn1C1CCN(C(=O)c2cn[nH]c2C)CC1 | 1.064%
Cc1ccc(-n2c(COCC(=O)O)nc3c(C)cccc32)nc1 | -11.98%
CN(Cc1nccn1C)CC1CCOc2ccccc2C1 (centres undefined) | 12.56%
CCCc1n[nH]cc1C(=O)N1CCCC(c2nccn2CC2CC2)C1 (centres undefined) | 2.109%
COc1c(C2CCCN2CCOc2ccccc2C#N)c(C)nn1C (centres undefined) | -6.58%
Cc1cc(NCCO)nc(N2CCCC2)c1C#N | -1.529%
Cc1c(CNCC(C)Oc2cccnc2)c2ccccc2n1CC(N)=O (centres undefined) | 60.46%
COCCOCCNC(=O)C(C)Oc1ccccc1C(F)(F)F (centres undefined) | 0.2325%
Cc1csc2nc3n(c(=O)c12)CCN(C(=O)c1ccncc1)CC3 | 0.2415%
CN(Cc1ccccc1-n1cccn1)C[C@@H]1CCCN2CCCC[C@H]12 | -7.431%
COc1cc(N2C[C@@H]3COC[C@]3(C(=O)NC3CC(F)(F)C3)C2)ncn1.O=C(O)C(F)(F)F | 12.94%
CC(NC(=O)Nc1cccnc1N1CCOCC1)c1ccncc1 (centres undefined) | -4.832%
Cc1ccccc1N1CCCN(c2ccncn2)CC1 | -18.24%
Cc1cccc(CNCCOc2ccc(S(C)(=O)=O)cc2)c1 | 16.11%

Compound | Percent Effect
CCn1c(CC2CCN(C(=O)C3CC(C(C)C)=NO3)CC2)nn(C)c1=O (centres undefined) | 5.338%
Cc1ccc(-n2ccnc2)c(C(=O)NCCOCC2CCCO2)c1 (centres undefined) | 2.009%
CCc1cc(N2CCCNCC2)n2nc(C)c(C)c2n1 | 3.882%
CC(C)Cc1ncc2c(n1)CN(c1cc(NC3CC3)nc(N)n1)C2 | 10.04%
CN(C)C(CNC(=O)CCNC(=O)OCC(F)(F)F)c1ccsc1 (centres undefined) | -11.09%
Cc1cnn(-c2ccc(S(N)(=O)=O)cc2F)c1 | -6.422%
CC(C)COC(C)C(=O)N1CCN(S(C)(=O)=O)CC1 (centres undefined) | -15.22%
COc1ccccc1C1(O)CCCN(C(=O)c2ccnn2C(C)C)C1 (centres undefined) | 100.6%
COc1ncc(CN2CCOC(Cc3cccc4ccccc34)C2)cn1 (centres undefined) | -6.808%
Cn1cnc2c1C(COCc1cccnc1)N(Cc1ccccc1)CC2 (centres undefined) | 2.197%
CC(C)c1cc(NC(CCO)c2ccccc2)n2nccc2n1 (centres undefined) | 9.375%
CCn1ncc2c1CCCC2NCc1cccc2c1OCCO2 (centres undefined) | 5.32%
O=C(CC1CCCCC1)NC1CCCCNC1=O (centres undefined) | 129.3%
CCS(=O)(=O)Nc1cnn(Cc2cccc(C)c2)c1 | 89.42%
Cc1cnn(C2CN(Cc3nc(-c4ccco4)no3)C2)c1 | -0.024%
CC(NC(=O)Nc1cc(F)cc(F)c1)c1nc[nH]n1 (centres undefined) | -15.42%
Cc1c(C(=O)N[C@@H]2CC[C@@H](N3CCCC3)[C@@H]2O)[nH]c2ccc(F)cc12 | 79.42%
CC(C)CCC1=NC2(CCN(C(=O)N3CCN(C)CC3)CC2)C(=O)N1 | 15.84%
CC(=O)N1CCC(Cc2cccc(-c3ccnn3C)n2)CC1 | 116.5%
Cc1ccc(C)c2c(O)cc(CNCc3ccc(S(N)(=O)=O)cc3)nc12 | -3.225%
NS(=O)(=O)NCc1cc(-c2ccco2)n(CC(F)(F)F)n1 | 112.6%
Cc1cnn(CC2CCCN2Cc2nc3ccccc3n2C)c1 (centres undefined) | 0.7122%
COc1ccc(CN2CCOC3(CCCN(C(C)=O)C3)C2)cc1.O=C(O)C(F)(F)F (centres undefined) | -1.413%
CC(C)Oc1ncnc2c1CCN(Cc1ccco1)CC2.O=C(O)C(F)(F)F | 2.851%

Compound | Percent Effect
CC1CN(S(=O)(=O)c2ccc(F)cc2F)c2cccnc2O1 (centres undefined) | -5.201%
CC(=O)N(Cc1noc(C)n1)C1CCN(Cc2cnc(C)s2)C1 (centres undefined) | 83.55%
CC1c2ncc(CNC(=O)C3CC3)n2CCN1Cc1ccncc1.O=C(O)C(F)(F)F.O=C(O)C(F)(F)F (centres undefined) | 104.7%
CC(=O)c1c(C)cc(C)c(CS(=O)(=O)c2nccn2C)c1C | -11.41%
Cc1cc(C)nc(CCNC(=O)C(c2ccc(F)cc2)N(C)C)n1 (centres undefined) | 7.326%
Cc1ncc(COc2cccc3c2NC(=O)CO3)s1 | -10.58%
Cc1cc(C)c2c(N(C)CC3CCOC3)ncnc2n1 (centres undefined) | 14.02%
O=C(COC[C@]12COC[C@H]1CN(C1CCC1)C2)N1CCCC1.O=C(O)C(F)(F)F | 91.79%
CC(=O)N1CCc2c(nc(N(C)C)nc2NC(C)Cc2cccs2)C1 (centres undefined) | 16.87%
CCS(=O)(=O)N1CC[C@@H]2[C@H](CC1)N(CC(C)C)CCS2(=O)=O.O=C(O)C(F)(F)F | -5.407%
O=C(c1ccc2[nH]nnc2c1)N1CC[C@H](O)[C@]2(CCCO2)C1 | 85.31%
Cc1ccc(N2CC[C@H]3CO[C@H](CN(C)Cc4ccco4)[C@H]3C2)nn1.O=C(O)C(F)(F)F.O=C(O)C(F)(F)F | 95.46%
O=C(NCCOCCO)[C@@]12CNC[C@@H]1CN(C1CCCC1)C2 | -7.865%
CN(CC(=O)NC(C)(C)C)C(=O)c1cccn1CCc1ccccc1 | 4.312%
Cc1nc[nH]c1C(=O)N1CC[C@@H](NC(=O)c2ccccn2)[C@H](O)C1 | -7.66%
CN1CCN(Cc2cnc3n2CCN(Cc2cccnc2)CC3)CC1.O=C(O)C(F)(F)F.O=C(O)C(F)(F)F.O=C(O)C(F)(F)F | 102.7%
Cc1cc(CCC(=O)N2CC[C@H](O)C2)ccc1Br | 2.583%
CCc1noc(CNc2cccc(C(=O)N3CCSCC3)c2)n1 | 10.06%
COc1ccc(Cl)cc1C(=O)N1CCOC2(CNCCOC2)C1 (centres undefined) | -14.44%
Cc1nc(-c2ccc(C(=O)O)cc2)cc(C2CCCN(C(C)C)C2)n1 (centres undefined) | 96.58%
COc1ccc(CN2CCc3ncnc(C4CC4)c3CC2)cc1.O=C(O)C(F)(F)F | 110.6%
CC1CN(CC(=O)NC2CCCC2)CCN1c1ccc2nncn2n1 (centres undefined) | 1.075%
CC(C)CN1CC[C@@H]2[C@@H]1CCN2S(=O)(=O)c1cn(C)cn1.O=C(O)C(F)(F)F | 9.969%
Cc1cc(C(=O)N2CC(=O)Nc3cnccc32)c(Cl)cc1F | -6.598%

Compound | Percent Effect
COc1ccc(CNC(=O)CN2CCc3ccccc32)cc1 | 5.049%
CNC(=O)N1CCC2(CC1)CC[C@@]1(C(=O)NC)CN(S(C)(=O)=O)C[C@@H]21 | 99.51%
COc1cncc(N2CCN(Cc3ccncc3Cl)CC2)n1 | -15.95%
Cc1ccc(OCc2cccc(C(=O)N(C)CCC#N)c2)cn1 | 10.32%
Cc1nc(C)n(CC2CCCCN2Cc2cnc(C)s2)n1 (centres undefined) | 97.07%
CC(=O)N1CCCN(C(C)C(=O)Nc2ccnn2C(C)C)CC1 (centres undefined) | 14.5%
COc1cc(C)c(C(C)NC(=O)c2cccnc2N(C)C)cc1OC (centres undefined) | 0.4558%
c1ccc(CCN2CCN(c3ccc4nncn4n3)CC2)nc1 | -2.088%
FC(F)(F)Cc1noc(CN2CCCC2c2noc(C3CC3)n2)n1 (centres undefined) | 0.1706%
Cc1cc(C)n(CC2CCCCN2C(=O)c2ccc(C(N)=O)cc2)n1 (centres undefined) | 111.1%
Cc1cccc(NC(=O)N2CCC3(CCC(C(=O)N(C)C)O3)CC2)c1 (centres undefined) | 100.6%
CCOC(=O)N1CCN(c2nc(NCCO)c3ccccc3n2)CC1 | -13.13%
Cc1cc(N(C)C)nc(C2CCCN2)n1.Cl.Cl (centres undefined) | 137.4%
CCOCC(=O)N1C[C@H]2CN(CC3CC3)C(=O)[C@H]2C1 | -26.93%
CNC(=O)[C@@]12CCC3(CCN(C(=O)C(C)C)CC3)[C@@H]1CN(S(C)(=O)=O)C2 | 104.1%
CC(=O)N(Cc1noc(C2CC2)n1)C1CCN(Cc2ccncc2)C1 (centres undefined) | 0.6841%
C=C(C)COCCNC(=O)Nc1cccc(Cn2nc(C)nc2C)c1 | -4.389%
CCOC(C)c1noc(CN2CCN(CC3CCCC3)CC2)n1 (centres undefined) | -4.058%
CN(c1ccc(C#N)cn1)C1CCCN(Cc2noc(C3CC3)n2)C1 (centres undefined) | 3.102%
c1ccc(C2CCCN2C2CSCCSC2)nc1 (centres undefined) | 20.29%
Cc1cc(C(=O)N2CCC(O)(Cn3c(C)cc4ccncc43)CC2)on1 | 79.54%
CCOc1cccc(COC(=O)c2ccc(Cl)cn2)n1 | -10.12%
